# Bioassay records: PubChem, Broad Institute
# In the library only some 2.1% were active in any assay of this set; here they are far more common.
# F508del corr = correctors of CFTR F508del function in bronchial epithelial cells; CFBE cells, YFP halide quenching; stimulated with forskolin plus potentiator P3; % fluorescence drop versus neutral controls; activity (quench increase), % at 7.58 µM; actives 0.36% (n = 350,000); AID 720511;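 active = mean added fluorescence quench of at least 8% versus neutral control, with both replicates also reaching 8%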;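 note: cells transiently co-express mutant CFTR-F508del with the halide-sensitive YFP; corrector assay measuring rescue of mutant channel to the surface after 24 h compound exposure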
# ARNT TACC3 PPI = ARNT/TACC3 interaction disruption. AlphaScreen His-ARNT PAS-B/GST-TACC3 binding, luminescence; TACC3 fragment carries E629A point mutation. actives 0.66% (n = 390,000). inhibition, % at 9.99 µM. Q9Y6A5;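 active = mean inhibition of replicates at least 50% and at least half of replicates each reaching 50%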;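 note: 0% = complete ARNT plus TACC3 wells and 100% = ARNT alone without TACC3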
# ERAP1 HTS inh = ERAP1 (human) enzyme inhibition; Q9NZ08; recombinant ERAP1, Leu-AMC fluorescence, 60 min; inhibition, % at 10.7 µM; actives 0.15% (n = 340,000);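 active = mean replicate inhibition of at least 30%, or all replicates individually reaching that 30% level; inactive = mean below 30% and not every replicate reaching it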;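 note: 0% = neutral control wells and 100% = L-leucinethiol positive control wells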
# PvdQ acylase = blocks Pseudomonas aeruginosa PvdQ acylase activity. purified PvdQ acylase, fluorescence plate reader. inhibition, % at 10 µM. actives 0.063% (n = 340,000); in the data active = inhibition above about 30%, passing the limit was not always enough;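 note: 0% = vehicle neutral wells and 100% = reference inhibitor wells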
# rRNA inh HTS = inhibitors of bacterial rRNA selective over humanized ribosomes; E. coli WT GFP vs humanized-ribosome RFP mutants, fluorescence, 24 h; stronger effect = lower value; DMSO median 0, no signal -100; actives 1.6% (n = 350,000); GFP signal change (wild-type ribosome), % (test concentration not listed); AID 720706;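 active = significant combined selectivity score with lowered wild-type GFP, culture density cut under 30%, mutant RFP and density less affected; inactive = any of these conditions unmet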
# Starred values were filed as active, the others as inactive; · = no result shown; + = active, no number.
SMILES,F508del corr,ARNT TACC3 PPI,ERAP1 HTS inh,PvdQ acylase,rRNA inh HTS
Fc1ccc(CN2CCN(c3ncnc4scc(-c5ccccc5)c34)CC2)cc1,4,-1,1,-12,-52
Cc1ccc(C)c(NC(=S)N/N=C2\CCc3ccccc32)c1,-1,5,2,-8,-24*
COc1ccccc1-c1cnc2c(c1)C(=O)N([C@H](C)CO)C[C@@H](C)[C@H](CN(C)C(=O)CN(C)C)O2,2,-6,3,·,2
Cc1cccc(CC(=O)Nc2cccnc2)c1,8.4*,-5,1,1,5
CC(NC(=O)c1cc(S(=O)(=O)N2CCOCC2)ccc1F)c1ccc(-n2ccnc2)cc1 (stereo not given),11*,·,4,-15,8
COc1ccc(N(CC(=O)Nc2cc(Cl)ccc2C)S(=O)(=O)c2c(C)noc2C)cc1,3,29,1,-2,-29*
Fc1ccc2nc(C3CCN(Cc4nc(CC5CC5)no4)CC3)[nH]c2c1,8.6*,5,3,-15,-4
COc1ccc(CSc2nncn2N)cc1Br,·,+,·,5,·
C[C@@H]1CN([C@@H](C)CO)C(=O)Cc2cc(NC(=O)C3CC3)ccc2O[C@@H]1CN(C)C(=O)Nc1ccc(F)cc1,-2,-3,-7,·,5
COCC(=O)N1CC(=O)N2[C@H](C1)[C@@H](c1ccc(C#CC3CCCCC3)cc1)[C@@H]2CO,2,·,4,·,2
COc1ccc(C(=O)NCC2CCN(C(=O)C(=O)c3cc4ccccc4o3)CC2)c(OC)c1,-2,·,4,·,-13*
Cc1ccccc1-c1ccc([C@@H]2[C@H](CO)N3CCCCN(S(C)(=O)=O)C[C@@H]23)cc1,-6,-2,-1,·,2
O=C(COc1ccccc1)NNc1nc2ccccc2s1,-1,14,3,5,-28*
CC(Oc1ccccc1Cl)C(=O)Nc1ccc(S(=O)(=O)Nc2nccs2)cc1 (stereo not given),8.7*,6,-2,-1,-45
O=C(C[C@H]1C=C[C@H](NC(=O)Nc2ccc3c(c2)OCO3)[C@H](CO)O1)NCc1ccccc1,5,0,2,·,-3
O=C(CCS(=O)(=O)c1ccccc1)Nc1ncc([N+](=O)[O-])s1,0,·,4,10,-22*
O=C(NN1C(=O)CSC1=S)C(=O)NN1C(=O)CSC1=S,-6,59*,-1,-6,0
COc1ccc(-n2c(-c3ccc(Cl)cc3)c[n+]3c2CCCCC3)cc1,4,1,·,-6,-32*
CO[C@@H](CN(C)S(=O)(=O)c1ccc(Cl)cc1)[C@H](C)CN(C(=O)Nc1ccccc1F)[C@@H](C)CO,4,-4,-1,·,-8
O=C(OCc1nc2ccccc2s1)c1ccccc1O,-7,-9,-3,12,-29
COc1cc(OC)c(C(=O)OCC(=O)Nc2nnc(-c3ccccc3)o2)cc1OC,3,85*,2,-10,7
Nc1ccc(C(=O)OCc2nc3cc4ccccc4cc3[nH]2)cc1,-5,-11,6,-14,-23
O=c1c(Cc2ccc(Cl)cc2Cl)c(O)ccn1Cc1ccncc1,-1,-3,2,-11,-35*
CC(C)NC(=O)Nc1ccc2c(c1)CC(=O)N([C@@H](C)CO)C[C@@H](C)[C@H](CN(C)C)O2,-1,·,2,·,5
Cc1ccc(S(=O)(=O)/N=C(/Nc2c(C)cccc2C)c2ccccc2)cc1,2,0,-5,-2,-36*
SMILES,F508del corr,ARNT TACC3 PPI,ERAP1 HTS inh,PvdQ acylase,rRNA inh HTS
Cc1ncc(CN2CCCC(C(=O)Nc3ccc(-c4cccc(F)c4)cc3)C2)s1 (stereo not given),-2,-4,-1,-24,-31*
Cc1cc(NCCCn2ccnc2)n2nc(-c3ccc(Cl)cc3)cc2n1,4,12,2,35*,-28
COc1cc(/C=C/C(=O)c2ccc([N+](=O)[O-])o2)ccc1O,1,-39,-2,14,-24*
CNC(=O)/C(C#N)=C\c1ccc(CNS(=O)(=O)c2ccc(Cl)cc2)o1,-1,0,33*,-1,8
Cc1ccc(S(=O)(=O)/N=C(/Nc2ccccc2C)c2ccccc2)cc1,0,-4,-2,-14,-23*
CN(CC(=O)Nc1ccc(Cl)c(C(F)(F)F)c1)C(=O)C1CCCO1 (stereo not given),-2,0,0,1,-2
CC(=O)Nc1ccc(NC(=O)c2ccc(NS(=O)(=O)c3cc(C(C)(C)C)ccc3C)cc2)cc1,4,-26,1,0,3
NS(=O)(=O)c1ccc(CCNC(=O)c2ccc(=O)[nH]c2)cc1,2,-5,-2,6,-1
Cc1noc(C)c1S(=O)(=O)N(C)C[C@@H]1OCCCC[C@@H](C)Oc2ccc(NC(=O)Nc3ccc4c(c3)OCO4)cc2C(=O)N([C@@H](C)CO)C[C@H]1C,1,0,·,·,-4
COc1cccc(NC(=S)N(Cc2ccc(Cl)cc2)Cc2ccc(C(=O)O)cc2)c1,4,2,-7,18,-32*
C/C=C/c1ccc2c(c1)O[C@@H](CN(C)S(=O)(=O)c1ccc(C)cc1)[C@@H](C)CN([C@@H](C)CO)S2(=O)=O,1,2,0,·,-6
COc1ccc(C(NC(C)=O)c2cc(Cl)c3cccnc3c2O)cc1 (stereo not given),6,18,1,-26,-29
N#CC1=C2SCC(O)(c3ccccc3)N2C(=O)CC1c1cccs1 (stereo not given),7,12,4,10,-37*
CC=Cc1ccc2n(c1=O)C[C@H]1[C@H](CO)[C@@H](C(=O)NCc3ccccn3)N(CC3CC3)[C@@H]21 (mixture of isomers),·,14,-1,·,2
CCOC(=O)C1=C(C)NC(=O)NC1c1cn(-c2ccccc2)nc1-c1cccs1 (stereo not given),·,1,·,-8,·
COc1ccc(-c2noc(CCC(=O)N3CCN(c4cccc(C(F)(F)F)c4)CC3)n2)cc1,·,-26,·,-4,·
COc1cccc2c1-c1c(O)cccc1C2=O,1,9,-2,-9,-6
Nc1ccccc1-c1nnn(CC(=O)Nc2ccc3c(c2)OCCO3)n1,-3,-5,0,-8,-25*
COCc1cn(CC[C@H]2CC[C@H](NC(=O)c3ccncc3)[C@@H](CO)O2)nn1,4,-15,2,·,0
Cc1[nH]n(-c2ccccc2)c(=O)c1CCO,-1,1,3,-15,19
CN(C)C(=O)c1cccc(-c2ccccc2[C@@H]2[C@@H](C#N)N(C(=O)C3CCCCC3)[C@@H]2CO)c1,-1,·,-2,·,6
C#CCOCCOCCOCCNc1nc(N2CCN(C(=O)C(Cc3ccc(O)cc3)n3cc(C(N)C(C)CC)nn3)CC2)nc(N2CCN(C(=O)C(Cc3ccc(O)cc3)n3cc(C(N)C(C)CC)nn3)CC2)n1 (stereo not given),0,17,-3,-8,-8
COC(=O)N/N=C/c1ccc(OS(=O)(=O)c2ccc(C)cc2)c(OC)c1,1,-7,-2,-4,-28*
